Laboratory results published in ChEMBL document CHEMBL4513216, “Probing the Open Global Health Chemical Diversity Library for Multistage-Active Starting Points for Next-Generation Antimalarials” (ACS Infect Dis, 2020).
The campaign covered roughly 69,000 compounds. About 8,600 (12%) showed an effect of 50% or more. The entries come from a sample that favours strong results as a whole.

The compounds below were run on Plasmodium berghei (assay: Screen against P. berghei liver stage (PbLuc), transformed with Luciferase, at 10uM). Conditions: tested at 10 uM.
Assay type: functional, HepG2

Row | Compound | INHIBITION
1 | OC(CNCc1ccccc1C(F)(F)F)c1ccccc1 (stereo unspecified) | 1.98%
2 | CCN(CC1CCOCC1)C(=O)C1CC(=O)N(Cc2cccnc2)C1 (stereo unspecified) | 53.2%
3 | CC(C)CNC(=O)Cn1ccc2ccccc21 | 25.7%
4 | CC(C)c1nc(C2CCCN2Cc2ccncc2Cl)no1 (stereo unspecified) | 53.9%
5 | O=C(Nc1ccc(CCN2CCOCC2)cc1)C1CCCC1 | -7.85%
6 | Cc1noc2ncc(C(=O)N3CCCC(n4ccnc4C)C3)cc12 (stereo unspecified) | 32.3%
7 | CC[C@@H](C)[C@@H](N)C(=O)Nc1cccc(-c2cnc(N)nc2)c1 | 17.4%
8 | CCC(CNC1CCN(C(C)=O)CC1)Oc1ccccc1Cl (stereo unspecified) | 42%
9 | Cc1csc(C(=O)N2CCC(S(C)(=O)=O)C2)c1 (stereo unspecified) | 12.3%
10 | O=C1CCC2(CCCN(c3ncc(F)cn3)CC2)N1Cc1ccccc1 (stereo unspecified) | -2.17%
11 | CN(Cc1cc(C(C)(C)C)n[nH]1)C(=O)c1ccc2nccn2c1 | 48.3%
12 | Cn1ccc(NCc2cc3cc(F)ccc3o2)n1 | -18%
13 | Cc1cc2c(=O)n3c(nc2s1)CCN(Cc1cncn1C)CC3 | 5.11%
14 | Cc1ccc(S(C)(=O)=O)cc1C(=O)N1CCCC(n2cncn2)C1 (stereo unspecified) | -12.1%
15 | O=C(Nc1ccc(OCc2cccc(F)c2)c(F)c1)C1COCCO1 (stereo unspecified) | 78.4%
16 | COc1nccc(C(F)(F)F)c1C(=O)O | 4.12%
17 | CCN(C)C(=O)c1ccc(N(C)Cc2cc(-c3cccnc3)no2)nc1 | 34%
18 | CSc1ncccc1C(=O)NCc1ccc(N(C)C)cc1 | -25.1%
19 | CN(CC(=O)NCC1CCCCC1)S(=O)(=O)c1cccnc1 | -7.93%
20 | OC1(Cn2ccc3ncccc32)CCN(Cc2ccccn2)CC1 | 50.6%
21 | COCCN1C(=O)[C@@H]2CC[C@H]1CN(S(=O)(=O)c1ccc(OC)cc1)C2 | 1.56%
22 | O=c1cc(C2CCNCC2)nc(CCc2ccccn2)[nH]1 | -0.273%

Row | Compound | INHIBITION
23 | CN(C)c1ncc(NC(=O)N2CCC(CN3CCCC3)C2)cn1 (stereo unspecified) | -45%
24 | COCCNC(=O)[C@H]1C[C@@H]2CCN(c3nncs3)C[C@H]2O1 | 18.5%
25 | Fc1cccc(O[C@@H]2C[C@H]3CN(Cc4ccncc4)CCN3C2)c1 | 90.7%
26 | O=C1[C@@H]2CN(c3ncc(Cl)cc3F)C[C@]2(C(=O)O)CN1CC1CC1 | -5.19%
27 | CN(C)c1cc(C(F)(F)F)nc(N2CCCC2c2ccccn2)n1 (stereo unspecified) | -84.3%
28 | N#Cc1ncn(CCC(=O)Nc2ccccc2F)n1 | -3.77%
29 | Cc1ccccc1OCCCC(=O)NCc1ccnc(O)c1 | 9.6%
30 | Cc1nc2ccccc2c(=O)n1CCC(=O)N1CCCCCC1 | 1.05%
31 | Cc1nc(CN2CCC3(CCCN(Cc4ccncc4)C3)C2=O)cs1 (stereo unspecified) | -36.9%
32 | Cc1nn(C)c(C)c1C1CCCN1CC(=O)NC(C1CC1)C1CC1 (stereo unspecified) | 25.7%
33 | O=C(c1ccc(F)cc1)N1C[C@@H]2COC[C@]2(COc2cccnc2)C1 | 55.7%
34 | CCOCCN1CCN(C(C)c2nc(C3CC3)no2)CC1 (stereo unspecified) | 0.55%
35 | O=C(c1cnc2ccccc2c1)N1CCC2(CCN2c2ncccn2)C1 (stereo unspecified) | -78.5%
36 | CC(=O)NCC(=O)NCC1(O)CCN(c2cnccn2)C1 (stereo unspecified) | 42.25%
37 | Cc1noc(C)c1CN1C[C@@H](NC(=O)N(C)C)[C@H](C(C)C)C1 | -9.29%
38 | CN(Cc1ccco1)C(=O)CN1CCOC(Cn2cncn2)C1 (stereo unspecified) | -0.219%
39 | CCC(=O)N1CCN(S(=O)(=O)c2cccc(F)c2)[C@H]2CS(=O)(=O)C[C@H]21 | 32.2%
40 | CCN(CC)CCN1CCO[C@H]2[C@@H](OCc3ccncc3)CC[C@@H]21 | 29%
41 | CCc1ccc(CN2CCC3(CC2)C(=O)N(C)CCN3CC2CC2)cc1 | -17.1%
42 | Cc1ncc(CNC(=O)NCC(C)Oc2ccccc2F)s1 (stereo unspecified) | -47.3%
43 | CS(=O)(=O)NCc1noc2c1CN(C(=O)C1CC1)CC2 | 30.3%
44 | CCC(=O)c1ccc(OCC(=O)NC(C)c2nnn[nH]2)cc1 (stereo unspecified) | -47.9%

Row | Compound | INHIBITION
45 | CC(C)N1CCN(C(=O)c2ccccc2NCc2cccnc2)CC1 | -9.31%
46 | COc1cc2cc(C(=O)O)n(C)c2c(OC)c1OC | -9.48%
47 | CCCn1nccc1NC(=O)CN1CCCC1c1cccn1C (stereo unspecified) | 25.1%
48 | O=C(N1CCCO1)[C@]12COC[C@H]1CN(Cc1nccs1)C2 | 7.24%
49 | COc1ccc(C)cc1C(=O)N1CCCC(n2cncn2)C1 (stereo unspecified) | -16%
50 | Cc1cc(C)c(CNC(=O)NCC2CCCOC2)c(=O)[nH]1 (stereo unspecified) | 27.5%
51 | CS(=O)(=O)N1C[C@H](C(=O)Nc2cnccn2)C[C@H]2OCC[C@H]21 | 61.5%
52 | O=C(c1cc(Br)c[nH]1)N1CCN(Cc2ccco2)CC1 | 55.4%
53 | Cc1cnc(N2CCC3(C2)C(=O)N(C)CCN3Cc2cccnc2)nc1 (stereo unspecified) | -50.6%
54 | CCCC1(CO)CCCN(Cc2ncccn2)C1 (stereo unspecified) | -36.5%
55 | Cc1cc(N2CCN(C(=O)c3cccnc3)CC2)nc(C)n1 | 6.26%
56 | CN(C)C(=O)N1CCN(C(=O)c2ccn3ccnc3c2)CC1 | 7.97%
57 | O=S(=O)(N1CCCC1)N1CCc2sccc2C1 | 82.4%
58 | O=C(CCc1cc(Cl)no1)N1CCC(c2cc3ncccc3cn2)CC1 | 23.2%
59 | O=C(c1cccc(O)c1)N1CCC2(CCN2c2ncccn2)C1 (stereo unspecified) | 27.7%
60 | CCn1cc(-c2cc(C(F)(F)F)nc(NC3CCCC3)n2)c(C)n1 | 68.7%
61 | CCS(=O)(=O)CCN1CCC(N(C)Cc2ncc(C)o2)C1 (stereo unspecified) | 74.4%
62 | FC(F)(F)c1csc(N2CCN(Cc3ccccn3)CC2)n1 | 1.56%
63 | O=S(=O)(C1CC1)N1CC[C@@H]2[C@@H]1CCN2Cc1cccs1 | 33%
64 | Cc1ccc(C(=O)NC2CCN(Cc3cccc4c3OCCO4)CC2)s1 | 33.8%
65 | O=C(Cc1cccc(F)c1)N1CCc2ncnc(NC3CCC3)c2CC1 | 53%
66 | COC(=O)CCNC(=O)c1nnn(-c2ccc(C)cc2)c1C1CC1 | 49.8%

Row | Compound | INHIBITION
67 | Cc1ccc(CN2CCO[C@H]3[C@H](OCc4cccnc4)CC[C@@H]32)o1 | 56.4%
68 | Cc1ccc(CN2CCN(c3ccc(F)cn3)CC2=O)cc1C | 11.2%
69 | O=C(CC1CN(Cc2ccccc2)CCO1)Nc1ccsc1 (stereo unspecified) | 31.3%
70 | COCCN1CCCC2(CCN(c3ncnc(C)c3C)C2)C1=O (stereo unspecified) | 69.6%
71 | Cc1ccc(S(=O)(=O)NC(=O)c2cccc3c2OCCO3)c(C)c1 | 23.7%
72 | CC(C)NC(=O)NCc1nnc2n1C(C(=O)N(C)C)CC2 (stereo unspecified) | 9.32%
73 | CC(=O)Nc1ccc(CN2C[C@@H]3CC[C@H]2CN(c2ncccn2)C3)cc1 | -8%
74 | O=C(NCC1CC2(CO1)CN(c1ncccn1)C2)C1CCC1 (stereo unspecified) | 27.6%
75 | Cc1cccc(CN2CCOC(C)(C(=O)N3CCOCC3)C2)n1 (stereo unspecified) | 59%
76 | CC1CCN(C(=O)c2cnn3c(-c4ccco4)ccnc23)CC1 | -82.6%
77 | Cc1csc2ncnc(N3CCC(Cn4cc(C(C)(C)O)nn4)CC3)c12 | 84.2%
78 | COc1ccccc1CC(=O)NC(CC(=O)O)c1ccc(F)cc1 (stereo unspecified) | 32.3%
79 | COCCN1C[C@@H](C)[C@@]2(COCCN(C(=O)c3cnc(C)cn3)C2)C1 | 8.57%
80 | Cc1ccc2cc(C(=O)N3CCN(C(=O)N(C)C)CC3)ccc2n1 | 70.3%
81 | COc1ccc(NC(=O)Cn2ccc3c(=O)n(C)ccc32)cc1OC | -14.2%
82 | CCc1cnc(CN2CCC(N(C)Cc3noc(C4CC4)n3)C2)o1 (stereo unspecified) | 23.4%
83 | Cc1nc(CN2CCO[C@@H]3CC(COc4ccccn4)C[C@H]32)cs1 (stereo partly specified) | 31.5%
84 | Nc1nccnc1C1CN(C(=O)c2cnccn2)CCO1 (stereo unspecified) | -9.32%
85 | O=S(=O)(N1CCCC1)N1CCCCC1CCc1ccccc1 (stereo unspecified) | 31.8%
86 | Fc1ccc(-c2nnc(CN3CCn4c(nnc4C4CC4)C3)o2)cc1 | 0.0932%
87 | Cn1cc(C2CC(=O)NC23CCN(C(=O)c2cccnc2)CC3)cn1 (stereo unspecified) | 33.4%
88 | COc1ccc(OC)c(CN(Cc2ccco2)Cc2[nH]cnc2C)c1 | 26.1%

Row | Compound | INHIBITION
89 | Cc1cc(-c2cnc(N3CCSCC3)nc2-c2ccc(C)s2)on1 | 47.1%
90 | COc1ccc(C(=O)CCc2nc(C3CC3)no2)cc1F | -19.1%
91 | Cc1ccc(CN2CCc3ncnc(-c4cccnc4)c3CC2)o1 | 13.7%
92 | Cc1ccc(CCCC(=O)N2CCN(C3CCCN(C)C3)CC2)s1 (stereo unspecified) | 15.7%
93 | N#Cc1ccc(SCCC(=O)NC(N)=O)cc1 | -33.4%
94 | CCN(CC(=O)NC)C(=O)Cc1csc(C(C)C)n1 | 62.4%
95 | CN1CC(=O)N(c2ccccc2)CC12CCN(Cc1nccn1C)C2 (stereo unspecified) | 7.31%
96 | CCCOC(C)Cn1ccc2[nH]c(=O)c(C#N)cc2c1=O (stereo unspecified) | 71.8%
97 | CCC1CCCCCN1C(=O)c1nnc2ccccc2c1N (stereo unspecified) | 40.3%
98 | Cc1cc(-c2nn(C)c(Cl)c2CN2CCCCC(N)C2)no1 (stereo unspecified) | 48.5%
99 | CCOc1ccccc1C(=O)NCCc1ccoc1 | 32.4%
100 | CC(=O)N1C[C@H]2CC[C@@H](C1)N(C(=O)CCc1n[nH]c3c1CCCC3)C2 | 48.5%
101 | Cc1nc(CN2CCOC(Cn3cncn3)C2)nc2ccccc12 (stereo unspecified) | 21.1%
102 | CN1CCN(c2ncccc2CNc2ncccc2C#N)CC1 | -29.4%
103 | CN(CCCC1CCCO1)S(=O)(=O)NCc1ccccc1 (stereo unspecified) | 16.1%
104 | Cc1nc(CNC(=O)NCC(O)c2ccccc2)cs1 (stereo unspecified) | 11.2%
105 | Cc1cc(S(=O)(=O)NCC[S+](C)[O-])c(F)cc1F (stereo unspecified) | 37.6%
106 | CC(Nc1ccc(C(F)(F)F)cc1C#N)c1cccc(S(N)(=O)=O)c1 (stereo unspecified) | 28.6%
